Records with an inconclusive call do not appear. Calls of active or inactive are those of the source. The call rests on the fitted dose curve; in most records, active means well fitted inhibition curve with a large enough effect; inconclusive means small, poorly fitted or top-dose-only effect; inactive means flat fitted curve, though single readings scatter.
On the % scale 0 is the no-effect control and ±100 the full control effect; potency means the concentration at half of the fitted maximal effect.

One assay deals with CRL-7250. Nature of the assay: Cytotoxic Profiling of Annotated Libraries Using Quantitative High-Throughput Screening (AID 1296008). Further: nearly all actives have a fitted effect of over 60% in size. Particulars: Five cell lines viability, CellTiter-Glo ATP luminescence, 48-72 h; max response: hits give low values. The procedure, abridged: (§1)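 Compounds were pin-transferred onto cells and incubated 48 or 72 hr at 37 degree Celsius, 95% humidity. CellTiter-Glo was added, plates sat 10 min at room temperature, then ATP-coupled luminescence was imaged as the viability read-out.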
Background: In ATP-based viability assays light output follows the ATP content of the culture.
With `c1ccc2c(c1)CCc1ccccc1N2`, the result was inactive.
Take `CC(CCc1ccc2c(c1)OCO2)NN` (stereo unspecified): the max response was -8.5% (inactive).
Same read-out and setting: with `Cc1ccccc1C(=O)N1CC/C(=N\OS(=O)(=O)O)c2ccc(Cl)cc21` the figure was 3.76% (inactive).
The same measure, in the same setting: as for `CC(=O)OC[C@H]1O[C@@H](OC(C)=O)[C@H](OC(C)=O)[C@@H]1OC(C)=O`, the figure is -4.36% (inactive); as for `CCOc1ccccc1OCC1CNCCO1` (stereo unspecified), -6.41% (inactive).
On the same count and under the same terms, with `C#CC(C)(CC)OC(=O)c1ccccc1C(=O)O` (stereo unspecified) the figure was -9.5% (inactive).
For `CC(C)C(=O)OCc1cccc(OC(=O)[C@@H]2N3C(=O)[C@@H](NC(=O)Cc4ccccc4)[C@H]3SC2(C)C)c1`, the call was inactive.
As to `C/C(=C1\CCOC(=O)S1)N(C=O)Cc1cnc(C)nc1N`, the max response was -21.8% (inactive).
The same measure, in the same setting: as for `CC1c2ccccc2CN1NC(=O)c1ccc(Cl)c(S(N)(=O)=O)c1` (stereo unspecified), the figure is -8.72% (inactive).
Still for that read-out and setting: with `CCc1cccc2c(CCO)c[nH]c12` the figure was -8.62% (inactive).
For `Nc1nc(=O)n([C@@H]2O[C@H](CO)[C@@H](O)[C@@H]2F)cc1I`, the max response was -26.4% (inactive).
For `Nc1c[n+](N2CCOCC2)no1`, the molecule was called inactive.
Regarding `O=C(O)CCC(=O)OC[C@@H](NC(=O)C(Cl)Cl)[C@H](O)c1ccc([N+](=O)[O-])cc1`, the max response is -4.73% (inactive).
On the same count and under the same terms, with `CC(C)C(=O)Nc1cccc(C2CN3CCSC3=N2)c1` (stereo unspecified) the figure was -9.12% (inactive).
As for `CCOC(=O)O[C@]1(C(=O)OCCl)CC[C@H]2[C@@H]3CCC4=CC(=O)C=C[C@]4(C)[C@H]3[C@@H](O)C[C@@]21C`, the molecule was called inactive.
With `COC(=O)c1ccc(NC(C)=O)cc1OC`, the max response is -0.178% (inactive).
On the same count and under the same terms, with `C[C@H]1C[C@H](O)c2ccsc2S1(=O)=O` the figure was -0.46% (inactive); with `CC(=O)O[C@H]1CC[C@@]2(C)C(=CC[C@@H]3[C@@H]2CC[C@]2(C)C(C(C)=O)=CC[C@@H]32)C1`, -17.3% (inactive).
On the same count and under the same terms, as for `CC(=O)c1cc2ccccc2s1`, the figure is -0.976% (inactive).
Consider `CCOC(=O)C(=O)c1csc(NC=O)n1`, for which the max response was -5.63% (inactive).
On to `CC(C)(Oc1ccc(Cl)cc1)C(=O)OCCCOC(=O)C(C)(C)Oc1ccc(Cl)cc1`, for which the max response was -5.16% (inactive).
Regarding `O=C(O)CCCC[C@@H]1SC[C@@H]2NC(=O)N[C@@H]21`, the outcome was inactive.
`Cc1c(F)cc2c(=O)c(C(=O)O)cn3c2c1CCC3C` (stereo unspecified): the max response was -2.94% (inactive).
For `CN1CCN(N)CC1`, the max response is -18.2% (inactive).
Consider `Fc1ccc(C(c2ccc(F)cc2)N2CCNCC2)cc1`, for which the outcome was inactive.
The same measure, in the same setting: with `N#Cc1cc(NC(=O)C(=O)O)c(Cl)c(NC(=O)C(=O)O)c1` the entry was “inactive”.
With `Cc1nc2n(c(=O)c1CCN1CCC(C(=O)c3ccc(F)cc3)CC1)CCS2`, the Potency was 9.44 µM (active).
As for `CCS(=O)(=O)c1ccc(OC)c(C(=O)OC)c1`, the max response is 0.361% (inactive).
The same measure, in the same setting: as for `O=C1CC2(CCCC2)CC(=O)N1CCNCC1COc2ccccc2O1` (stereo unspecified), the figure is -5.57% (inactive).
For `CCCCOCCOC(=O)c1cccnc1`, the molecule was called inactive.
The same measure, in the same setting: with `C/C(=N\O)[C@@H](C)NCC(C)(C)CN[C@H](C)/C(C)=N/O` the entry was “inactive”.
As to `C#Cc1ccc(-c2ccccc2F)cc1`, the max response is -10.3% (inactive).
In the case of `O=C(O)C1CCC1`, the molecule was called inactive.
On the same count and under the same terms, as for `NC(=O)NC1N=C([O][Al])NC1=O` (stereo unspecified), the entry is “inactive”.
Consider `CC(C)CCCC(C)NCCC(C)C` (stereo unspecified), for which the max response was -5.37% (inactive).
As for `Nc1ccc(C(=O)OCC(O)CO)cc1` (stereo unspecified), the max response was -0.994% (inactive).
As to `CCCCCCCCCCCC[N+](C)(C)Cc1ccccc1`, the Potency was 4.22 µM (active).
For `Cc1onc(-c2c(Cl)cccc2Cl)c1C(=O)Cl`, the outcome was inactive.

In the next assay the test system is HEK293. The description is as above. The conditions noted are these: Five cell lines viability, CellTiter-Glo ATP luminescence, 48-72 h; max response: hits give low values. In outline: as §1
On to `c1ccc2c(c1)CCc1ccccc1N2`, for which the molecule was called inactive.
For the molecule `CC(CCc1ccc2c(c1)OCO2)NN` (stereo unspecified), the call was inactive.
Take `Cc1ccccc1C(=O)N1CC/C(=N\OS(=O)(=O)O)c2ccc(Cl)cc21`: the max response was -7.21% (inactive).
On the same count and under the same terms, as for `CC(=O)OC[C@H]1O[C@@H](OC(C)=O)[C@H](OC(C)=O)[C@@H]1OC(C)=O`, the figure is 1.73% (inactive).
For the molecule `CCOc1ccccc1OCC1CNCCO1` (stereo unspecified), the result was inactive.
Take `C#CC(C)(CC)OC(=O)c1ccccc1C(=O)O` (stereo unspecified): the max response is 4.2% (inactive).
In the case of `CC(C)C(=O)OCc1cccc(OC(=O)[C@@H]2N3C(=O)[C@@H](NC(=O)Cc4ccccc4)[C@H]3SC2(C)C)c1`, the molecule was called inactive.
Take `C/C(=C1\CCOC(=O)S1)N(C=O)Cc1cnc(C)nc1N`: the max response is -12.5% (inactive).
As to `CC1c2ccccc2CN1NC(=O)c1ccc(Cl)c(S(N)(=O)=O)c1` (stereo unspecified), the max response was -4.92% (inactive).
The same measure, in the same setting: with `CCc1cccc2c(CCO)c[nH]c12` the figure was -6.21% (inactive).
Take `Nc1nc(=O)n([C@@H]2O[C@H](CO)[C@@H](O)[C@@H]2F)cc1I`: the molecule was classed as inactive.
Take `Nc1c[n+](N2CCOCC2)no1`: the result was inactive.
For the molecule `O=C(O)CCC(=O)OC[C@@H](NC(=O)C(Cl)Cl)[C@H](O)c1ccc([N+](=O)[O-])cc1`, the max response is -21.8% (inactive).
On the same count and under the same terms, as for `CC(C)C(=O)Nc1cccc(C2CN3CCSC3=N2)c1` (stereo unspecified), the figure is -1.66% (inactive).
For `CCOC(=O)O[C@]1(C(=O)OCCl)CC[C@H]2[C@@H]3CCC4=CC(=O)C=C[C@]4(C)[C@H]3[C@@H](O)C[C@@]21C`, the molecule was called inactive.
Consider `COC(=O)c1ccc(NC(C)=O)cc1OC`, for which the max response is -0.683% (inactive).
Still for that read-out and setting: with `C[C@H]1C[C@H](O)c2ccsc2S1(=O)=O` the figure was 3.47% (inactive).
For the molecule `CC(=O)O[C@H]1CC[C@@]2(C)C(=CC[C@@H]3[C@@H]2CC[C@]2(C)C(C(C)=O)=CC[C@@H]32)C1`, the max response was -0.38% (inactive).
For `CC(=O)c1cc2ccccc2s1`, the max response was -8.14% (inactive).
The same measure, in the same setting: as for `CCOC(=O)C(=O)c1csc(NC=O)n1`, the figure is 3.1% (inactive); as for `CC(C)(Oc1ccc(Cl)cc1)C(=O)OCCCOC(=O)C(C)(C)Oc1ccc(Cl)cc1`, -15.3% (inactive); as for `O=C(O)CCCC[C@@H]1SC[C@@H]2NC(=O)N[C@@H]21`, -6.79% (inactive).
With `Cc1c(F)cc2c(=O)c(C(=O)O)cn3c2c1CCC3C` (stereo unspecified), the call was inactive.
On the same count and under the same terms, as for `CN1CCN(N)CC1`, the entry is “inactive”.
On to `Fc1ccc(C(c2ccc(F)cc2)N2CCNCC2)cc1`, for which the max response was -6.69% (inactive).
Still for that read-out and setting: as for `N#Cc1cc(NC(=O)C(=O)O)c(Cl)c(NC(=O)C(=O)O)c1`, the figure is -3.47% (inactive).
Regarding `Cc1nc2n(c(=O)c1CCN1CCC(C(=O)c3ccc(F)cc3)CC1)CCS2`, the Potency is 8.41 µM (active).
On to `CCS(=O)(=O)c1ccc(OC)c(C(=O)OC)c1`, for which the molecule was called inactive.
As to `O=C1CC2(CCCC2)CC(=O)N1CCNCC1COc2ccccc2O1` (stereo unspecified), the outcome was inactive.
The same measure, in the same setting: with `CCCCOCCOC(=O)c1cccnc1` the entry was “inactive”.
Regarding `C/C(=N\O)[C@@H](C)NCC(C)(C)CN[C@H](C)/C(C)=N/O`, the max response was -22.3% (inactive).
As for `C#Cc1ccc(-c2ccccc2F)cc1`, the max response was -8.83% (inactive).
The same measure, in the same setting: as for `O=C(O)C1CCC1`, the figure is -2.16% (inactive).
Consider `NC(=O)NC1N=C([O][Al])NC1=O` (stereo unspecified), for which the molecule was called inactive.
As to `CC(C)CCCC(C)NCCC(C)C` (stereo unspecified), the max response is -7.84% (inactive).
Same read-out and setting: with `Nc1ccc(C(=O)OCC(O)CO)cc1` (stereo unspecified) the figure was -11.2% (inactive).
Consider `CCCCCCCCCCCC[N+](C)(C)Cc1ccccc1`, for which the Potency is 0.841 µM (active).
With `Cc1onc(-c2c(Cl)cccc2Cl)c1C(=O)Cl`, the max response is -4.58% (inactive).

These data come from PubChem BioAssay (NCATS).
